Screens (PubChem BioAssay)
Only some compounds are listed: those with a hit (about 3.4% of all), similar ones and a draw of the others.
HTT cytoprotect = protects HTT-Q103 PC12 cells, measured by ATP | PC12 HTT-Q103 induced, cytoprotection, ATP luminescence, 40 h | Potency, µM (top dose mostly 56.4 µM), hits mostly activators | 230,000 compounds, 0.14% hits | AID 1471; also: nearly all actives have a fitted effect of over 45% in size
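Compounds added alongside 100 nM tebufenozide, which induces toxic Q103 huntingtin exon 1-GFP in stable PC12 cells; surviving cells quantified by luminescent ATP measurement. Medium: phenol red-free DMEM, 5% equine and 5% calf serum.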
NPSR antagonist = antagonists of human neuropeptide S receptor cAMP signaling; CHO-NPSR cells, cAMP TR-FRET, antagonist mode; Potency, µM (top dose mostly 38.3 µM), usual class: inhibitors; 220,000 compounds, 1% hits; AID 1461; also: nearly all actives have a fitted effect of over 50% in size
IMPase cell inh = cell-permeable inhibitors of inositol monophosphatase (IMPase). P97697. CHO-M1 cells, IP1 accumulation, HTRF TR-FRET ratio. inhibition (IP1 accumulation), % at 46.1 µM. 120,000 tested, under 10 active. AID 901; active = well fitted curve in the direction sought with a large enough effect in the signal ratio, not every such curve was filed as active; inconclusive = small, poorly fitted or top-dose-only effect, or a change in a side signal; inactive = no such curve, though single readings can be large or run the other way; the % refers to the signal ratio;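 also: cells stimulated with carbachol in lithium chloride buffer; higher means more IMPase inhibition seen as more IP1 and lower FRET ratio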
Target sequence (P97697 whole entry, looked up): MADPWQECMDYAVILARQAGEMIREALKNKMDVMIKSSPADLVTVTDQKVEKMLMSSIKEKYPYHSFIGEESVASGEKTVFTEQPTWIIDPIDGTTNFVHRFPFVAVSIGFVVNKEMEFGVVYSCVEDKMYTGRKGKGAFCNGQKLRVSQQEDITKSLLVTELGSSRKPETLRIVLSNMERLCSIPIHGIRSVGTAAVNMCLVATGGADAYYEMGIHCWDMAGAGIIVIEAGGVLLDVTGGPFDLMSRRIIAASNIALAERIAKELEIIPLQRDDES
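In this qHTS, compounds (final up to 46 uM) act on CHO-M1 cells that are then activated through the M1 receptor with carbachol, in pH 7.4 buffer containing 50 mM LiCl, for 30 min. IP1 accumulation is quantified by the IP-One immunoassay.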
HTT aggregate = mutant huntingtin aggregation inhibition; PC12 HttQ103-GFP aggregates, Acumen cytometry, 40 h; Potency, µM (top dose mostly 46.1 µM), most hits filed as inhibitors; 220,000 compounds, 1.1% hits; also: nearly all actives have a fitted effect of over 60% in size
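Read-out: GFP aggregate count by laser scanning cytometer (488 nm excitation, 500-530 nm emission, 1–25 µm objects >6 SD above background). Cells: PC12, inducible HTTex1-Q103-GFP, 100 nM tebufenozide; compounds titrated.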
PNC inhibitor = blocks assembly of the perinucleolar compartment; PC3M PTB-GFP, PNC prevalence imaging, 16 h; stronger effect = lower value; activity change (PNC), negative = inhibition, % at 10 µM; 140,000 compounds, 3.1% hits; AID 2417;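 active = readout at or below -70, meaning at least 70% loss of cells showing the perinucleolar compartment, a nuclear body marking cancer cells; inconclusive = readout between -30 and a set limit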
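Compounds are pinned in duplicate onto adhered PC3M cells stably expressing GFP-tagged PTB and incubated 16 h at 37 C. Cells are then fixed, nuclei stained with Hoechst, and PNC-positive cells counted.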
IMPase Li cell = IMPase inhibition in cells with lithium potentiation. CHO-M1 cells, IP1 TR-FRET (IP-One), carbachol + lithium. Potency, µM (top dose mostly 59.4 µM), usual class: inhibitors. 210,000 compounds, 0.35% hits. AID 1457;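 also: IP1 builds up when IMPase is blocked and the TR-FRET signal falls; nearly all actives have a fitted effect of over 50% in size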
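Test compounds were applied to CHO-M1 cells previously cultured for 16–30 h at 2000 per well. A small lithium amount accompanied them; after 30 min at 37C, IP1 was quantified by TR-FRET.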
Each line names hits and unclear results; the compound was inactive in the other large screens. Unless noted, calls follow the shape of the dose curve; as a rule, active = well fitted curve in the direction sought with a large enough effect; inconclusive = small, poorly fitted or top-dose-only effect, or another doubt; inactive = no such curve, though single readings can be large; an effect the other way counts as inactive or inconclusive.

COc1ccc(-n2c(-c3ccc(Br)cc3)c[n+]3c2CCC3)cc1	HTT aggregate inconclusive (no result: IMPase cell inh, PNC inhibitor)
O=C(CSc1nnc(CNC(=O)c2cccs2)o1)NC1CCCC1	PNC inhibitor -100
O=c1[nH]ncn1-c1ccc(Br)cc1	none (no result: IMPase cell inh, PNC inhibitor)
Cc1cccc(CSC(=N)N)c1	PNC inhibitor -115 (no result: IMPase Li cell)
COc1ccccc1OC(C)C(=O)Nc1nc(-c2ccc(S(=O)(=O)N3CCOCC3)cc2)cs1 (stereo not drawn)	PNC inhibitor inconclusive
Cc1ccc(C)c(S(=O)(=O)NCc2ccncc2)c1	HTT aggregate 10µM
Cc1nc([N+](=O)[O-])c(Br)n1CC(=O)c1ccc(Cl)cc1	NPSR antagonist inconclusive, HTT aggregate inconclusive
CCC(Oc1ccccc1)C(=O)Nc1nc2c(s1)C(=O)CC(C)(C)C2 (stereo not drawn)	none
Nc1nc2ccccc2n1/N=C/c1ccc(-c2ccccc2)o1	none
Cc1ccc2[nH]c(-c3ccccc3)cc(=O)c2c1	PNC inhibitor -111
Nc1nc(SCc2ccccc2Cl)nc2nc3c(cc12)CCCC3	none
CC(C)(C)COS(=O)OCC(C)(C)C	none (no result: NPSR antagonist, IMPase cell inh, HTT aggregate, PNC inhibitor)
O=C(COC(=O)c1cccnc1)Nc1ccc2c(c1)OCO2	none (no result: HTT cytoprotect, IMPase cell inh, HTT aggregate, PNC inhibitor)
O=S1(=O)C=C(Sc2nnc(-c3ccccc3)o2)c2ccccc21	NPSR antagonist inconclusive, IMPase cell inh inconclusive, HTT aggregate 4.5µM, PNC inhibitor inconclusive, IMPase Li cell inconclusive
CCOC(=O)c1sc(NC(=O)CSc2nc3c(cc2C#N)CCCCC3)c(C#N)c1C	NPSR antagonist inconclusive, IMPase cell inh inconclusive, HTT aggregate 5.62µM, IMPase Li cell inconclusive
COC(=O)c1cc2cc(Cl)ccc2nc1SC	none (no result: IMPase cell inh, PNC inhibitor, IMPase Li cell)
O=C(CCCn1c(=O)[nH]c2cc(Cl)ccc2c1=O)NCC1CCCO1 (stereo not drawn)	PNC inhibitor -119
COCCn1c(SCC(=O)Nc2ccc(NC(=O)c3ccco3)c(OC)c2)nc2ccccc2c1=O	none
COc1ccc(-n2cnc3ccccc32)cc1	HTT aggregate 14µM
Cc1nn(C)c(C(=O)NNC(=S)NCC(C)C)c1Cl	PNC inhibitor -114 (no result: HTT cytoprotect, IMPase cell inh)
OC1(c2ccc(Br)cc2)CN(c2ccccc2)C2=[N+]1CCS2 (stereo not drawn)	none (no result: IMPase cell inh, PNC inhibitor)
CCC(=O)O[C@@H](OP(=O)(CCCCc1ccccc1)CC(=O)N1C[C@H](C2CCCCC2)C[C@H]1C(=O)O)C(C)C (stereo partly drawn)	none (no result: NPSR antagonist, IMPase cell inh, PNC inhibitor, IMPase Li cell)
COc1cc(-c2cccs2)cc(=O)c2c(C)oc(C)c12	PNC inhibitor -96
CC(Sc1cnc2ccccc2n1)C(=O)O (stereo not drawn)	NPSR antagonist inconclusive, IMPase cell inh inconclusive, IMPase Li cell 13µM
Cc1cc(Cl)nc(-n2nc(C)cc2C)n1	HTT aggregate inconclusive (no result: IMPase cell inh, PNC inhibitor, IMPase Li cell)
Cc1ccc2nc(NC(=O)CN(C)S(=O)(=O)c3cccc4nsnc34)sc2c1	PNC inhibitor -122
O=C(O)COc1nn(Cc2ccccc2)c2ccccc12	none (no result: NPSR antagonist, IMPase cell inh, PNC inhibitor, IMPase Li cell)
COc1cc(/C=N/NC(=O)c2ccc(CSc3nc4ccccc4[nH]3)cc2)cc(OC)c1OC	PNC inhibitor -85 (no result: HTT cytoprotect, IMPase cell inh)
CC(NC(=O)/C(C#N)=C/c1ccc(Cl)c([N+](=O)[O-])c1)c1ccccc1 (stereo not drawn)	NPSR antagonist inconclusive, PNC inhibitor -100 (no result: IMPase cell inh)
CCOC(=O)COc1ccc2ccccc2c1/C=C/[N+](=O)[O-]	NPSR antagonist inconclusive
O=C(Nc1cnn(C23CC4CC(CC(C4)C2)C3)c1)c1cnn2c(C(F)(F)F)cc(-c3ccco3)nc12	NPSR antagonist 7.9µM
O=S(=O)(Nc1ccc(-c2csc(-c3ccccc3)n2)cc1)c1ccc(F)cc1	NPSR antagonist inconclusive
O=C(C1=C[C@@H](c2ccc(Br)cc2)C[C@@H](OCCCCO)O1)N1CCN(Cc2ccccc2)CC1	none (no result: IMPase cell inh, PNC inhibitor)
Cc1cccc(NC(=O)CSc2nnc(-c3ccccc3C)o2)c1	HTT aggregate 0.0028µM (no result: HTT cytoprotect)
Cc1cc(C)nc(SCC(=O)c2ccc(O)cc2O)n1	PNC inhibitor -92
